Results filed as inconclusive are left out. Activity calls are given as the source filed them. The calls were made as follows, unless noted: active = hit-call score of the fitted dose curve at least 0.9, where 1 is the maximum; inactive = score below 0.9.
Experiments:
[1] = read-out: Intercellular Adhesion Molecule 1 (ICAM1), ICAM1 (gene 3383); assay: BSK_3C_ICAM1: BioMAP Diversity Plus: 3C Assay for Intercellular Adhesion Molecule 1 (ICAM1) Biomarker Activity (AID 2283003); conditions: primary human endothelial cells (HUVEC); actives raise or lower the signal
Procedure, shortened: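 ELISA readout of ICAM1 in human umbilical vein endothelial cells in the 3C system, taken 24 h post-dose. Gain or loss of signal versus DMSO was fitted in both directions, with SRB total-protein staining run in parallel.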

[2] = biological target: human Retinoic Acid Receptor beta (RARb), RARB (gene 5915) (UniProt P10826); assay: ATG_RARb_TRANS: Attagene TRANS-FACTORIAL HepG2 Assay for human Retinoic Acid Receptor beta (AID 2283004; active = hit-call score of the fitted dose curve at least 0.9, where 1 is the maximum)
Procedure, shortened: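 Transient transfection of HepG2 with multiple reporter units → chemical dosing, 24 h → total RNA isolation → RT with oligo(dT) → reporter-specific PCR, 6-FAM primer extension, HpaI digest → capillary electrophoresis. Positive direction vs DMSO control.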

[3] = biological target: Retinoic acid receptor alpha (Homo sapiens) (UniProt P10276); assay: ATG_RARa_TRANS: Attagene TRANS-FACTORIAL HepG2 Assay for human Retinoic Acid Receptor alpha (RARa) (AID 2283005; active = hit-call score of the fitted dose curve at least 0.9, where 1 is the maximum)
Procedure, shortened: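 HepG2 cells transiently transfected with multiple reporter units expressing chimeric RARα-GAL4 fusion, with GAL4-UAS-driven reporters. After 24 h compound exposure, reporter mRNA induction quantified by RT-PCR and capillary electrophoresis with fluorescent labeling; gain-of-signal fitted relative to DMSO control.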

[4] = BSK_3C_Proliferation: Cell Proliferation Assessment in the BioMAP Diversity Plus: 3C Assay (AID 2283006); conditions: primary human endothelial cells (HUVEC);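 as to AC50: potency may reflect either rise or fall in cell number versus DMSO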
Procedure, shortened: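 Proliferation as total protein: sulforhodamine B (0.1%) stain of TCA-fixed subconfluent human umbilical vein endothelial cells, absorbance 560 nm, 48 h after dosing. Activity fitted in both directions against DMSO baseline.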

[5] = biological target: Nuclear receptor subfamily 1 group I member 2 (Homo sapiens) (UniProt O75469); assay: ATG_PXR_TRANS: Attagene TRANS-FACTORIAL HepG2 Assay for human Pregnane X Receptor (PXR) (AID 2283008; active = hit-call score of the fitted dose curve at least 0.9, where 1 is the maximum)
Procedure, shortened: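 HepG2 transfected (FuGene 6) with GAL4-UAS reporter units + PXR-Gal4 chimera; dosed 24 h. Total RNA → oligo(dT) RT → PCR → 6-FAM primer extension → HpaI cut → CE. Gain-of-signal vs DMSO.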

[6] = biological target: human RAR-related Orphan Receptor beta (RORb), RORB (gene 6096) (UniProt Q92753); assay: ATG_RORb_TRANS: Attagene TRANS-FACTORIAL HepG2 Assay for human RAR-related Orphan Receptor beta (RORb) (AID 2283010; active = hit-call score of the fitted dose curve at least 0.9, where 1 is the maximum)
Procedure, shortened: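 Read-out is reporter mRNA induction, quantified by RT-PCR with fluorescent capillary electrophoresis, 24 h post-dose in transiently transfected HepG2 expressing exogenous NR-Gal4 chimera. Activity fitted upward versus DMSO.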

[7] = biological target: human RAR-related Orphan Receptor gamma (RORg), RORC (gene 6097) (UniProt P51449); assay: ATG_RORg_TRANS: Attagene TRANS-FACTORIAL HepG2 Assay for human RAR-related Orphan Receptor gamma (RORg) (AID 2283011; active = hit-call score of the fitted dose curve at least 0.9, where 1 is the maximum)
Procedure, shortened: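 First, HepG2 liver cells were transfected with GAL4-UAS-driven reporter constructs and the RORg-Gal4 fusion. Next, they were treated with chemical for 24 h. Finally, reporter mRNA was quantified by RT-PCR and capillary electrophoresis, with upward activity fitted against DMSO.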

[8] = biological target: human Retinoid X Receptor beta (RXRb), RXRB (gene 6257) (UniProt P28702); assay: ATG_RXRb_TRANS: Attagene TRANS-FACTORIAL HepG2 Assay for human Retinoid X Receptor beta (RXRb) (AID 2283013; active = hit-call score of the fitted dose curve at least 0.9, where 1 is the maximum)
Procedure, shortened: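 Readout is reporter transcript induction after 24 h dosing. It is measured by RT-PCR of total RNA followed by fluorescent capillary electrophoresis. HepG2 liver cells carry transfected multiple reporter units driven by an exogenous RXRb-Gal4 fusion; activity is relative to DMSO.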

[9] = read-out: Interleukin-1 alpha (IL1a), IL1A (gene 3552); assay: BSK_BE3C_IL1a: BioMAP Diversity Plus: BE3C Assay for Interleukin-1 alpha (IL1a) Biomarker Activity (AID 2283016); conditions: primary human bronchial epithelial cells; actives raise or lower the signal
Procedure, shortened: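 IL-1a measured by ELISA after 24 h treatment of human primary bronchial epithelial cells, with gain or loss of signal fitted versus DMSO. Parallel cultures stained with SRB gauge overt cytotoxicity.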

[10] = read-out: Monocyte Chemoattractant Protein-1 (MCP1), CCL2 (gene 6347); assay: BSK_3C_MCP1: BioMAP Diversity Plus: 3C Assay for Monocyte Chemoattractant Protein-1 (MCP1) Biomarker Activity (AID 2283017); conditions: primary human endothelial cells (HUVEC); actives raise or lower the signal
Procedure, shortened: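 ELISA read-out of MCP-1 from human umbilical vein endothelial cell cultures harvested 24 h post-dosing. Gain or loss of signal was fitted relative to DMSO.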

[11] = read-out: Monocyte Chemoattractant Protein-1 (MCP1), CCL2 (gene 6347); assay: BSK_4H_MCP1: BioMAP Diversity Plus: 4H Assay for Monocyte Chemoattractant Protein-1 (MCP1) Biomarker Activity (AID 2283018); conditions: primary human endothelial cells (HUVEC); actives raise or lower the signal
Procedure, shortened: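 ELISA of MCP-1 (CCL2) 24 h after chemical dosing of HUVEC in the BioMAP 4H system. Gain or loss versus DMSO fitted; parallel SRB staining (560 nm) tracked overt cytotoxicity.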

[12] = read-out: Human Leukocyte Antigen - DR isotype (HLADR), HLA-DRA (gene 3122); assay: BSK_3C_HLADR: BioMAP Diversity Plus: 3C Assay for Human Leukocyte Antigen - DR isotype (HLADR) Biomarker Activity (AID 2283019); conditions: primary human endothelial cells (HUVEC); actives raise or lower the signal
Procedure, shortened: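 ELISA readout of surface HLA-DR on human umbilical vein endothelium, taken 24 h after chemical treatment. Gain- and loss-of-signal were both fitted relative to DMSO.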

[13] = read-out: Interleukin-8 (IL8), CXCL8 (gene 3576); assay: BSK_3C_IL8: BioMAP Diversity Plus: 3C Assay for Interleukin-8 (IL8) Biomarker Activity (AID 2283020); conditions: primary human endothelial cells (HUVEC); actives raise or lower the signal
Procedure, shortened: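 IL-8 was measured by ELISA in HUVEC cultures 24 h after chemical dosing, with gain or loss of signal fitted relative to DMSO. Parallel SRB total-protein staining tracked overt cytotoxicity.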

[14] = biological target: human Vitamin D Receptor (VDR), VDR (gene 7421) (UniProt P11473); assay: ATG_VDR_TRANS: Attagene TRANS-FACTORIAL HepG2 Assay for human Vitamin D Receptor (VDR) (AID 2283022; active = hit-call score of the fitted dose curve at least 0.9, where 1 is the maximum)
Procedure, shortened: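 Steps: transfect HepG2 with GAL4-UAS-driven reporter constructs; dose compounds 24 h; isolate RNA, reverse-transcribe, PCR-amplify with 6-FAM-labelled primer extension and HpaI digestion; quantify fragments by capillary electrophoresis relative to DMSO.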

[15] = biological target: Peroxisome proliferator-activated receptor gamma (Homo sapiens) (UniProt P37231); assay: ATG_PPARg_TRANS: Attagene TRANS-FACTORIAL HepG2 Assay for human Peroxisome Proliferator-activated Receptor-gamma (PPARg) (AID 2283007; active = hit-call score of the fitted dose curve at least 0.9, where 1 is the maximum)
Procedure, shortened: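 Transient transfection of HepG2 with GAL4-UAS-driven reporter units; chemical dosing 24 h; total RNA → oligo(dT) RT → PCR with reporter primers → 6-FAM primer extension → HpaI digest 2 h 37 C → capillary electrophoresis. Positive direction vs DMSO.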

[16] = biological target: human Retinoic Acid Receptor gamma (RARg), RARG (gene 5916) (UniProt P13631); assay: ATG_RARg_TRANS: Attagene TRANS-FACTORIAL HepG2 Assay for human Retinoic Acid Receptor gamma (RARg) (AID 2283009; active = hit-call score of the fitted dose curve at least 0.9, where 1 is the maximum)
Procedure, shortened: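 Transactivation of exogenous RARg-Gal4 fusion measured as reporter transcript induction after 24 h in transfected HepG2 cells. RNA reverse-transcribed, amplified, fluorescently labeled and resolved by capillary electrophoresis; increase relative to DMSO.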

[17] = biological target: Retinoic acid receptor RXR-alpha (Homo sapiens) (UniProt P19793); assay: ATG_RXRa_TRANS: Attagene TRANS-FACTORIAL HepG2 Assay for human Retinoid X Receptor alpha (RXRa) (AID 2283012; active = hit-call score of the fitted dose curve at least 0.9, where 1 is the maximum)
Procedure, shortened: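 TRANS format reporting activity of exogenous RXRa-Gal4 chimera in transiently transfected HepG2, 24 h exposure. Reporter transcripts quantified by RT-PCR with capillary electrophoresis, with gain of signal scored relative to DMSO.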

[18] = biological target: human Thyroid Receptor alpha (THRa1), THRA (gene 7067) (UniProt P10827); assay: ATG_THRa1_TRANS: Attagene TRANS-FACTORIAL HepG2 Assay for human Thyroid Receptor alpha (THRa1) (AID 2283014; active = hit-call score of the fitted dose curve at least 0.9, where 1 is the maximum)
Procedure, shortened: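 Reporter transcript induction, read by capillary electrophoresis of 6-FAM-labelled RT-PCR products, reflects activity of a transfected THRa1-Gal4 fusion in HepG2 liver cells. Cells were dosed for 24 h; activity was fitted in the positive direction against DMSO.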

[19] = read-out: Monokine induced gamma interferon (MIG), CXCL9 (gene 4283); assay: BSK_3C_MIG: BioMAP Diversity Plus: 3C Assay for Monokine induced gamma interferon (MIG) Biomarker Activity (AID 2283021); conditions: primary human endothelial cells (HUVEC); actives raise or lower the signal;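 as to AC50: MIG protein level measured by immunoassay in the treated endothelial cultures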
Procedure, shortened: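 ELISA measurement of MIG in human umbilical vein endothelial cells 24 h after treatment. Cytotoxicity tracked by SRB staining in parallel cultures; gain or loss of signal fitted relative to DMSO.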

[20] = read-out: E-selectin (Homo sapiens) (UniProt P16581); assay: BSK_3C_Eselectin: BioMAP Diversity Plus: 3C Assay for Eselectin Biomarker Activity (AID 2283015); conditions: primary human endothelial cells (HUVEC); actives raise or lower the signal
Procedure, shortened: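 ELISA read-out of E-selectin on endothelial monolayers after 24 h chemical treatment. Human umbilical vein primary cells served as the system, with DMSO defining baseline activity for bidirectional fitting.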

Measured: AC50

human Retinoic Acid Receptor gamma (RARg), RARG (gene 5916), sequence (P13631 whole entry, looked up, the tested form may be a part): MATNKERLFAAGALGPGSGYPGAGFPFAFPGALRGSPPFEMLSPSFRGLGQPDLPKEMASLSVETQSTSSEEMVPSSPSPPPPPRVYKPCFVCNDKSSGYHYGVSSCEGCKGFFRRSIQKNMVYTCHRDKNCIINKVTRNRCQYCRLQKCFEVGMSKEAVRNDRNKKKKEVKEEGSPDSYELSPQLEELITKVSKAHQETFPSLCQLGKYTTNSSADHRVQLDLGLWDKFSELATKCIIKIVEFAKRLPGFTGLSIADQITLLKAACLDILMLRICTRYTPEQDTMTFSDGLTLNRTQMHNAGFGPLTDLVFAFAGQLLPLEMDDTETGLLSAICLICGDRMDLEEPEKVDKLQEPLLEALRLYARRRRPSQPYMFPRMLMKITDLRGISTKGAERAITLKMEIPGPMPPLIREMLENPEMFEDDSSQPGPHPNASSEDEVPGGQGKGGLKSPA
Peroxisome proliferator-activated receptor gamma (Homo sapiens), sequence (P37231 whole entry, looked up, the tested form may be a part): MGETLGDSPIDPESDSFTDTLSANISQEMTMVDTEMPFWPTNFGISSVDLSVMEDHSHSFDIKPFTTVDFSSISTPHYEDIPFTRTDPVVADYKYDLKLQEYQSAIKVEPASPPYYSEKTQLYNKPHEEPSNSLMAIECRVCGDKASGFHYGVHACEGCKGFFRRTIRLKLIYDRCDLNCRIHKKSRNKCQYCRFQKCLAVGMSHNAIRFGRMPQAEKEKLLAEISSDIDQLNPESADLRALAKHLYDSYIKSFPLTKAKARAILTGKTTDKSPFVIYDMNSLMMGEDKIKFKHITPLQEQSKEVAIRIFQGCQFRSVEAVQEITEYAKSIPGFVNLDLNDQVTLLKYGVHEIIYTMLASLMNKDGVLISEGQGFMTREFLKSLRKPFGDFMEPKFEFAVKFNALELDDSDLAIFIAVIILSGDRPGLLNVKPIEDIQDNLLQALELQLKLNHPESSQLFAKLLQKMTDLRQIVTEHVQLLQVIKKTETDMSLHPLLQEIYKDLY
Nuclear receptor subfamily 1 group I member 2 (Homo sapiens), sequence (O75469 whole entry, looked up, the tested form may be a part): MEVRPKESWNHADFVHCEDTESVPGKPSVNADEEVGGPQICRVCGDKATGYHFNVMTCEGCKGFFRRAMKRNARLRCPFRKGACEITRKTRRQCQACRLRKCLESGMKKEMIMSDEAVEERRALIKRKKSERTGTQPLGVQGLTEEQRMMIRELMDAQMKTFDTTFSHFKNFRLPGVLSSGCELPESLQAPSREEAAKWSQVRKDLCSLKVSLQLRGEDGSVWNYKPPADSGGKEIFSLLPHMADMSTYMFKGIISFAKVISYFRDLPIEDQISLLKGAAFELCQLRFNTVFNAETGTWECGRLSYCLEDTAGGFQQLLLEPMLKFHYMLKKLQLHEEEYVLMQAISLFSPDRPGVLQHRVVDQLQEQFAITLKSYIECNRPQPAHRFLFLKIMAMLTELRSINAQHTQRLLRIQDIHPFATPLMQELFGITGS
human Retinoid X Receptor beta (RXRb), RXRB (gene 6257), sequence (P28702 whole entry, looked up, the tested form may be a part): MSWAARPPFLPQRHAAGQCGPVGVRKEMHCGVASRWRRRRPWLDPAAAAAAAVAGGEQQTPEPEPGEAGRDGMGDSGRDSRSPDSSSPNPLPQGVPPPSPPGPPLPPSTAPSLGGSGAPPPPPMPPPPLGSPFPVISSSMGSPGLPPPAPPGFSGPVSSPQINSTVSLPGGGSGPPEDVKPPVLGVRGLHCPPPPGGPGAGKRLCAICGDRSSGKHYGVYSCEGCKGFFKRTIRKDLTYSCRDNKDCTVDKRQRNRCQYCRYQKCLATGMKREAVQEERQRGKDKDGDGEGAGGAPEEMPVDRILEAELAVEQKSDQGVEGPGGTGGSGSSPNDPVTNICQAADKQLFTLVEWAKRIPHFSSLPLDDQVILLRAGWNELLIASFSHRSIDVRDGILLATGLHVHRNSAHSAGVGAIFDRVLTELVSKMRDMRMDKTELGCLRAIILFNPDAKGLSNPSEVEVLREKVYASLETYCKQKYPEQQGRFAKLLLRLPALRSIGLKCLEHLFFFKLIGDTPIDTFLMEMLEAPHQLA
human Thyroid Receptor alpha (THRa1), THRA (gene 7067), sequence (P10827 whole entry, looked up, the tested form may be a part): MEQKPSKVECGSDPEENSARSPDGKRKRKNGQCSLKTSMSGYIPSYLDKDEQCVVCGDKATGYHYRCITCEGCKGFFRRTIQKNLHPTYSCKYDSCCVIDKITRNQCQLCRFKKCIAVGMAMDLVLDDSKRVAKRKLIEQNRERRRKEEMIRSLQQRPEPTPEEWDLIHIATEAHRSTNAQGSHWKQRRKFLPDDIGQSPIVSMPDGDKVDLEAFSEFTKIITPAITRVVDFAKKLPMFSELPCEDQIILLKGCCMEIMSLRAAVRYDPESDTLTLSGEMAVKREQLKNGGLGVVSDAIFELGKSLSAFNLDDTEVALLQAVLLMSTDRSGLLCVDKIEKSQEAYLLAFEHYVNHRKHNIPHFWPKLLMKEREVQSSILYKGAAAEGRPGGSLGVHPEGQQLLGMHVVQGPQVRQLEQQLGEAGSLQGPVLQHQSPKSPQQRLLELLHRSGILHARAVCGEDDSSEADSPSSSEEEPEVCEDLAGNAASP
human Vitamin D Receptor (VDR), VDR (gene 7421), sequence (P11473 whole entry, looked up, the tested form may be a part): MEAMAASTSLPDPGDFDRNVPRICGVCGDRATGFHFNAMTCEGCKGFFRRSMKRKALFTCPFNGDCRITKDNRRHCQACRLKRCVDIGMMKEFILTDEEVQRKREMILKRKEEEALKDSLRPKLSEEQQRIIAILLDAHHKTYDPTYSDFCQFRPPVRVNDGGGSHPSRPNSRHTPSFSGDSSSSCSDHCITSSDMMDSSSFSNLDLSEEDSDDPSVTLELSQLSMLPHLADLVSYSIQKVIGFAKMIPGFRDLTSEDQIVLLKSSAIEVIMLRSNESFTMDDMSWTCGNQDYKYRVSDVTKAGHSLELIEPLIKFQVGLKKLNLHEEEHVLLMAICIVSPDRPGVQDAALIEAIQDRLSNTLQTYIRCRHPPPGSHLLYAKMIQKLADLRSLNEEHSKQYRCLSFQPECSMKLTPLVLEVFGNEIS
human Retinoic Acid Receptor beta (RARb), RARB (gene 5915), sequence (P10826 whole entry, looked up): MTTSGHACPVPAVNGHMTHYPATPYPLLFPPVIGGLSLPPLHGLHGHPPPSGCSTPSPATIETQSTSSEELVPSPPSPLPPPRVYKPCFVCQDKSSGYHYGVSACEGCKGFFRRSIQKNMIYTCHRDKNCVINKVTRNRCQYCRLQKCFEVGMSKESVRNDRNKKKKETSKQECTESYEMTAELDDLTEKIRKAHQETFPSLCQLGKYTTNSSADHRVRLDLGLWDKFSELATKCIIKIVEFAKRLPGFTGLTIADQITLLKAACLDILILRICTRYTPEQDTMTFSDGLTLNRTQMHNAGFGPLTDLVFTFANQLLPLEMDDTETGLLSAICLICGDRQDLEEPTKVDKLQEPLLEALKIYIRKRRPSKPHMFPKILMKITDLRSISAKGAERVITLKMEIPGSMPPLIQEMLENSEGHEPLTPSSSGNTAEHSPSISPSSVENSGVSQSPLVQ
Retinoic acid receptor RXR-alpha (Homo sapiens), sequence (P19793 whole entry, looked up, the tested form may be a part): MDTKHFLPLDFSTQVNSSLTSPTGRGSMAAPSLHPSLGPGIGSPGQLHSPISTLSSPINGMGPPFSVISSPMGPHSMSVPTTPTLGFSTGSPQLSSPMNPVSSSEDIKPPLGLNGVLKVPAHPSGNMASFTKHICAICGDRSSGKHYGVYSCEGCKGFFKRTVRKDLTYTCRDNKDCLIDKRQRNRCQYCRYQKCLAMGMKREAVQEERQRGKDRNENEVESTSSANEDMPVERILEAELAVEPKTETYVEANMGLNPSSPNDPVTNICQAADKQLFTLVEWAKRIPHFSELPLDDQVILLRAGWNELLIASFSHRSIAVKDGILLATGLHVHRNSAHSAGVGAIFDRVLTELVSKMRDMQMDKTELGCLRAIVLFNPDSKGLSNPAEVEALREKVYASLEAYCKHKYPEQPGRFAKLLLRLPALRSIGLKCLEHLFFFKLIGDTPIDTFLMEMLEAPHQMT
human RAR-related Orphan Receptor gamma (RORg), RORC (gene 6097), sequence (P51449 whole entry, looked up, the tested form may be a part): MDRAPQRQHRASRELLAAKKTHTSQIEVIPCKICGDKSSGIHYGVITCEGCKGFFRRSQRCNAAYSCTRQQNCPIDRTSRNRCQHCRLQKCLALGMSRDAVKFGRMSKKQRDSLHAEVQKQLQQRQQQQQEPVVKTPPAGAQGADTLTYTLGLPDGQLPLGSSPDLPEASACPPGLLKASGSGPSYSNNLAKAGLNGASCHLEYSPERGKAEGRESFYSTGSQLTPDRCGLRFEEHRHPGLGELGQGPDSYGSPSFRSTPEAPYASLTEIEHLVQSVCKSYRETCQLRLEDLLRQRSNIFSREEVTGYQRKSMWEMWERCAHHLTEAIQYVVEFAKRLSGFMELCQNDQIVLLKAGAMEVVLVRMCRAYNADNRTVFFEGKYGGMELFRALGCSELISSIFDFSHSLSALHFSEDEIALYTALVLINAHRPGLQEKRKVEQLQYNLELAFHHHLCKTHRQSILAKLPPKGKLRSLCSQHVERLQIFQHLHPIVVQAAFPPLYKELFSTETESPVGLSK
E-selectin (Homo sapiens), sequence (P16581 whole entry, looked up): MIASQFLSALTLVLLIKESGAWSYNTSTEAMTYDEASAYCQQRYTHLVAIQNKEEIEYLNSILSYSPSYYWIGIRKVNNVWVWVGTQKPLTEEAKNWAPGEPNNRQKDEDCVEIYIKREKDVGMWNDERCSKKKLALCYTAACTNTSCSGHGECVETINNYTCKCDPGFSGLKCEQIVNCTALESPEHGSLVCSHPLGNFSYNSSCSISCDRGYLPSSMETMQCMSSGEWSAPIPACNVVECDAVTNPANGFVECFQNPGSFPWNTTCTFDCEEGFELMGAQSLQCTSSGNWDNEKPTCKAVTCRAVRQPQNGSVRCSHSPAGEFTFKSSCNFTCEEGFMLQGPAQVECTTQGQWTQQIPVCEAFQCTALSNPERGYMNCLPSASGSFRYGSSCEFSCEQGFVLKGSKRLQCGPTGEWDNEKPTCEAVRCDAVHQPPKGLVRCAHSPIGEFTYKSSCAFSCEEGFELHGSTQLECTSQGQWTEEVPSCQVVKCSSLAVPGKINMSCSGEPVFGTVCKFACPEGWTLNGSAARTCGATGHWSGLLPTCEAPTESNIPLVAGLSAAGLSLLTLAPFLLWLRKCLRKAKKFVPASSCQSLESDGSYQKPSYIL

CC(C)=CC1C(C(=O)OCc2cccc(Oc3ccccc3)c2)C1(C)C (stereo not given)
active: [4] 20 µM | [5] 9.55 µM | [11] 20 µM | [12] 20 µM
not listed: [15] | [16] | [17] | [18] | [19] | [20]
inactive: all other assays above

OC(Cc1ccccc1Cl)(Cn1cncn1)C1(Cl)CC1 (stereo not given)
active: [5] 7.37 µM
not listed: [6] | [14] | [20]
inactive: all other assays above

c1ccc2sc(SNC3CCCCC3)nc2c1
active: [15] 6.77 µM | [5] 20.2 µM | [12] 29.3 µM
not listed: [2] | [3] | [16] | [17] | [19]
inactive: all other assays above

CCOP(=O)(OCC)SCCSCC
not listed: [2] | [14] | [17] | [20]
inactive: all other assays above

COCC(=O)N(c1c(C)cccc1C)[C@H](C)C(=O)OC
active: [5] 20.2 µM
not listed: [6] | [8] | [14] | [15] | [18] | [20]
inactive: all other assays above

C[C@]12CC[C@@H](O)C[C@@H]1CC[C@@H]1[C@@H]2CC[C@]2(C)C(=O)CC[C@@H]12
not listed: [15] | [17] | [18]
inactive: all other assays above

CCOP(=O)(OCC)OC(=CCl)c1ccc(Cl)cc1Cl
active: [4] 28.9 µM | [15] 27.4 µM | [5] 0.62 µM | [10] 35.4 µM | [11] 20 µM | [12] 32.7 µM | [13] 3.97 µM
inactive: [1] | [2] | [9]

O=C(N[C@H]1CN2CCC1CC2)c1ccc2c(c1)OCCO2
not listed: [3] | [6] | [8] | [18] | [20]
inactive: all other assays above

CCN(CC)C(=O)C(Cl)=C(C)OP(=O)(OC)OC
not listed: [2] | [3] | [8] | [14] | [16] | [17] | [19] | [20]
inactive: all other assays above

CC(C)(C)c1ccccc1O
active: [5] 15.4 µM | [17] 100 µM | [8] 10.6 µM
not listed: [2] | [3] | [6] | [15] | [16] | [19] | [20]
inactive: all other assays above

C[CH2][Hg][S]c1ccccc1C(=O)O
active: [15] 3.71 µM | [8] 1.72 µM
inactive: [2] | [3] | [5] | [16] | [6] | [7] | [17] | [18] | [14]

O=[N+]([O-])c1cccc2ccccc12
active: [5] 30.4 µM | [8] 100 µM
not listed: [2] | [3] | [6] | [7] | [14] | [16]
inactive: all other assays above

O=S(=O)(c1ccc(Cl)cc1)c1cc(Cl)c(Cl)cc1Cl
active: [4] 5.2 µM | [15] 7.66 µM | [5] 1.25 µM | [10] 20 µM | [12] 5.27 µM | [13] 3.97 µM
inactive: [1] | [17] | [20] | [9] | [11] | [14]

O=[N+]([O-])c1ccc(Nc2ccccc2)cc1
active: [5] 12.3 µM | [8] 12.1 µM | [11] 20 µM
not listed: [2] | [3] | [6] | [7] | [16] | [19] | [20]
inactive: all other assays above

N#CCCC(Br)(C#N)CBr (stereo not given)
active: [1] 11 µM | [4] 1.28 µM | [9] 20 µM | [10] 7.55 µM | [11] 5.77 µM | [12] 3.16 µM | [13] 8.39 µM | [19] 12.7 µM
inactive: [17] | [14]

CCOP(=S)(OCC)OP(=S)(OCC)OCC
active: [1] 36.8 µM | [4] 31.6 µM | [8] 50.2 µM | [20] 32.1 µM | [10] 26.5 µM | [11] 33.5 µM | [12] 30.4 µM
inactive: [6] | [17] | [18] | [9] | [13]

CN(C)c1ccc(N=O)cc1
inactive: [2] | [3] | [15] | [5] | [16] | [6] | [7] | [8] | [18] | [14]
